Measurements from PubChem BioAssay AID1159580 (chemical genetic matrix, 2015).
Among all 5,500 compounds or so, about 2,000 (36%) were called active. Not shown: some 18% with an inconclusive outcome. Cut-off read from the data, not from the text of the source: active = normalized growth mostly below about 0.91 (no sharp cut-off); inconclusive = no clear call, values can overlap the other calls; inactive = mostly above about 0.92. Some of the results follow.

Assay: chemical genetic growth profiling, strain panel (AID 1159580);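 note: tested at 20 µM; growth read once vehicle control cultures reached saturation at 30 °C; 1 = growth at the plate median or of vehicle wells; lower values mean less growth of the strain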
Conditions: growth OD

Measured: normalized growth

CC(=O)O[C@H]1C[C@@H](O)C(C)(C)C2C[C@@H](OC(C)=O)[C@]3(C)C(CC[C@@]4(C)[C@H](c5ccoc5)OC(=O)C5OC543)[C@]21C (stereo partly specified)
inactive: S. cerevisiae deletion strains, locus YJL187C, strain SWE1, stronger effect = lower value 0.996 | S. cerevisiae deletion strains, locus YJR066W, strain TOR1, stronger effect = lower value 0.928 | S. cerevisiae deletion strains, locus YKL009W, strain mrt4, stronger effect = lower value 0.954 | S. cerevisiae deletion strains, locus YKL068W, stronger effect = lower value 0.976 | S. cerevisiae deletion strains, locus YKL085W, strain MDH1 (second series), stronger effect = lower value 0.974 | S. cerevisiae deletion strains, locus YKL085W, strain MDH1, stronger effect = lower value 0.974 | S. cerevisiae deletion strains, locus YKL160W, strain elf1, stronger effect = lower value 1.01 | S. cerevisiae deletion strains, locus YKR001C, strain vps1, stronger effect = lower value 0.983 | S. cerevisiae deletion strains, locus YKR026C, strain gcn3, stronger effect = lower value 1.01 | S. cerevisiae deletion strains, locus YKR091W, strain srl3, stronger effect = lower value 1.01 | S. cerevisiae deletion strains, locus YLL001W, strain dnm1, stronger effect = lower value 0.998 | S. cerevisiae deletion strains, locus YLL026W, stronger effect = lower value 1.01 | S. cerevisiae deletion strains, locus YLL041C, strain sdh2, stronger effect = lower value 0.999 | S. cerevisiae deletion strains, locus YLR027C, strain aat2, stronger effect = lower value 1.01 | S. cerevisiae deletion strains, locus YLR039C, strain RIC1, stronger effect = lower value 1.04 | S. cerevisiae deletion strains, locus YLR058C, strain SHM2, stronger effect = lower value 0.967 | S. cerevisiae deletion strains, locus YLR102C, strain apc9, stronger effect = lower value 0.984 | S. cerevisiae deletion strains, locus YLR113W, strain HOG1, stronger effect = lower value 1.02 | S. cerevisiae deletion strains, locus YLR221C, strain rsa3, stronger effect = lower value 1.01 | S. cerevisiae deletion strains, locus YLR258W, strain gsy2, stronger effect = lower value 1 | S. cerevisiae deletion strains, locus YLR262C, strain YPT6 (second series), stronger effect = lower value 1.01 | S. cerevisiae deletion strains, locus YLR262C, strain YPT6, stronger effect = lower value 1.02 | S. cerevisiae deletion strains, locus YLR268W, strain sec22, stronger effect = lower value 0.977 | S. cerevisiae deletion strains, locus YLR320W, strain mms22, stronger effect = lower value 1.02 | S. cerevisiae deletion strains, locus YLR330W, strain CHS5, stronger effect = lower value 0.992 | S. cerevisiae deletion strains, locus YLR342W, strain FKS1 (second series), stronger effect = lower value 0.988 | S. cerevisiae deletion strains, locus YLR342W, strain FKS1, stronger effect = lower value 1.01 | S. cerevisiae deletion strains, locus YLR357W, strain rsc2, stronger effect = lower value 1.04 | S. cerevisiae deletion strains, locus YLR370C, strain arc18, stronger effect = lower value 0.999 | S. cerevisiae deletion strains, locus YLR371W, strain rom2, stronger effect = lower value 0.988 | S. cerevisiae deletion strains, locus YLR384C, strain iki3, stronger effect = lower value 0.999 | S. cerevisiae deletion strains, locus YLR418C, strain cdc73, stronger effect = lower value 0.979 | S. cerevisiae deletion strains, locus YML016C, strain PPZ1, stronger effect = lower value 0.975 | S. cerevisiae deletion strains, locus YML032C, strain rad52, stronger effect = lower value 0.991 | S. cerevisiae deletion strains, locus YML120C, strain ndi1, stronger effect = lower value 1.01 | S. cerevisiae deletion strains, locus YML124C, strain tub3, stronger effect = lower value 0.986 | S. cerevisiae deletion strains, locus YMR058W, strain fet3, stronger effect = lower value 1.01 | S. cerevisiae deletion strains, locus YMR078C, strain ctf18, stronger effect = lower value 0.988 | S. cerevisiae deletion strains, locus YMR125W, strain sto1, stronger effect = lower value 1 | S. cerevisiae deletion strains, locus YMR129W, stronger effect = lower value 1.03 | S. cerevisiae deletion strains, locus YMR205C, strain PFK2, stronger effect = lower value 1.01 | S. cerevisiae deletion strains, locus YMR223W, strain ubp8, stronger effect = lower value 0.991 | S. cerevisiae deletion strains, locus YMR231W, strain pep5, stronger effect = lower value 0.988 | S. cerevisiae deletion strains, locus YMR307W, strain GAS1, stronger effect = lower value 0.964 | S. cerevisiae deletion strains, locus YNL067W, strain RPL9B, stronger effect = lower value 1.02 | S. cerevisiae deletion strains, locus YNL071W, strain lat1, stronger effect = lower value 1 | S. cerevisiae deletion strains, locus YNL183C, strain NPR1, stronger effect = lower value 0.946 | S. cerevisiae deletion strains, locus YNL209W, strain ssb2, stronger effect = lower value 0.995 | S. cerevisiae deletion strains, locus YNL233W, strain BNI4, stronger effect = lower value 1 | S. cerevisiae deletion strains, locus YNL248C, strain rpa49, stronger effect = lower value 1 | S. cerevisiae deletion strains, locus YNL250W, strain rad50, stronger effect = lower value 1.02 | S. cerevisiae deletion strains, locus YNL271C, strain bni1, stronger effect = lower value 0.989 | S. cerevisiae deletion strains, locus YNL298W, strain CLA4, stronger effect = lower value 0.992 | S. cerevisiae deletion strains, locus YNL307C, strain MCK1, stronger effect = lower value 0.995 | S. cerevisiae deletion strains, locus YNL322C, strain KRE1 (second series), stronger effect = lower value 1.02 | S. cerevisiae deletion strains, locus YNR049C, strain mso1, stronger effect = lower value 0.999 | S. cerevisiae deletion strains, locus YNR052C, strain pop2, stronger effect = lower value 0.987 | S. cerevisiae deletion strains, locus YOL006C, strain TOP1, stronger effect = lower value 0.989 | S. cerevisiae deletion strains, locus YOL012C, strain htz1 0.76 | S. cerevisiae deletion strains, locus YOL147C, strain pex11, stronger effect = lower value 0.99 | S. cerevisiae deletion strains, locus YOR001W, strain rrp6, stronger effect = lower value 1.03 | S. cerevisiae deletion strains, locus YOR061W, strain CKA2, stronger effect = lower value 0.966 | S. cerevisiae deletion strains, locus YOR069W, strain VPS5, stronger effect = lower value 0.998 | S. cerevisiae deletion strains, locus YOR070C, strain gyp1, stronger effect = lower value 1.01 | S. cerevisiae deletion strains, locus YOR080W, strain dia2, stronger effect = lower value 0.998 | S. cerevisiae deletion strains, locus YOR083W, strain WHI5, stronger effect = lower value 1.01 | S. cerevisiae deletion strains, locus YOR106W, strain vam3, stronger effect = lower value 1 | S. cerevisiae deletion strains, locus YOR136W, strain idh2, stronger effect = lower value 0.979 | S. cerevisiae deletion strains, locus YOR144C, strain elg1, stronger effect = lower value 0.989 | S. cerevisiae deletion strains, locus YOR184W, strain ser1, stronger effect = lower value 0.967 | S. cerevisiae deletion strains, locus YOR231W, strain MKK1, stronger effect = lower value 0.984 | S. cerevisiae deletion strains, locus YOR265W, strain rbl2, stronger effect = lower value 1 | S. cerevisiae deletion strains, locus YOR270C, strain vph1, stronger effect = lower value 0.967 | S. cerevisiae deletion strains, locus YOR290C, strain snf2, stronger effect = lower value 1 | S. cerevisiae deletion strains, locus YOR316C, strain cot1, stronger effect = lower value 0.989 | S. cerevisiae deletion strains, locus YPL051W, strain arl3, stronger effect = lower value 1.02 | S. cerevisiae deletion strains, locus YPL078C, strain atp4, stronger effect = lower value 0.997 | S. cerevisiae deletion strains, locus YPL106C, strain sse1, stronger effect = lower value 1.02 | S. cerevisiae deletion strains, locus YPL240C, strain hsp82, stronger effect = lower value 1.01 | S. cerevisiae deletion strains, locus YPL256C, strain CLN2, stronger effect = lower value 0.944 | S. cerevisiae deletion strains, locus YPR119W, strain clb2, stronger effect = lower value 0.985 | S. cerevisiae deletion strains, locus YPR141C, strain kar3, stronger effect = lower value 0.986 | S. cerevisiae deletion strains, locus YPR163C, strain tif3, stronger effect = lower value 0.982 | S. cerevisiae deletion strains, locus YPR167C, strain met16, stronger effect = lower value 0.987 | S. cerevisiae deletion strains, strain wtn01, stronger effect = lower value 0.968 | S. cerevisiae strains, strain wild type, stronger effect = lower value 0.988
